# Assay outcomes: PubChem, National Center for Advancing Translational Sciences (NCATS)
# Rows were chosen to be rich in hits. Some 11% of all compounds tested hit in one or more screens of this group.
# ALDH1A1 inh – blocks purified human ALDH1A1 activity; 7.3% of 220,000 active; Purified ALDH1A1, NADH fluorescence, propionaldehyde substrate; AID 1030; Potency, µM (doses to about 75.3 µM), hits mostly inhibitors
# HPGD block – blocks human HPGD enzyme activity; purified HPGD, NADH fluorescence kinetic, PGE2 substrate; 4.3% of 150,000 active; P15428; Potency, µM, hits mostly inhibitors
# Target sequence (P15428 whole entry, looked up): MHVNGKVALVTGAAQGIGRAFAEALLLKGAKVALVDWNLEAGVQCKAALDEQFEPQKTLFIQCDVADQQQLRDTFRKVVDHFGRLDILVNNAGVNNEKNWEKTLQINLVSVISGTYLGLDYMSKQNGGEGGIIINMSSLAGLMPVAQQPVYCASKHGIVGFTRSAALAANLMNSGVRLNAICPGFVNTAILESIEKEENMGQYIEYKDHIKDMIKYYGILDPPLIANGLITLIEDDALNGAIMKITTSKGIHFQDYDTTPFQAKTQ
#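 NADH formation kinetics: reaction with 30 uM PGE2 and 1 mM NAD+ (final), 20 nM enzyme, Tris-HCl pH 8 with Tween 20, after 15 min compound preincubation at room temperature. Fluorescence change, last versus first of five reads.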
# PNC assembly inh – inhibitors of perinucleolar compartment assembly | PC3M PTB-GFP, PNC prevalence imaging, 16 h; stronger effect = lower value | activity change (PNC), negative = inhibition, % at 10 µM | 3.1% of 140,000 active;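 active means readout at or below -70, meaning at least 70% loss of cells showing the perinucleolar compartment, a nuclear body marking cancer cells; inconclusive means readout between -30 and a set limit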
#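 Read-out is percentage of cells bearing a perinucleolar compartment, from automated 20x imaging of fixed, Hoechst-stained PC3M PTB-GFP cells. Cells were seeded 4 h, then exposed 16 h to compound (23 nl of library stock) in duplicate plates.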
# Hits are given with their value; i = inactive; ? = inconclusive; nt = not tested or not shown. Unless noted, the call rests on the fitted dose curve; in most records, active means well fitted inhibition curve with a large enough effect (not every such curve was filed as active); inconclusive means small, poorly fitted or top-dose-only effect, or another doubt; inactive means no such curve, though single readings can be large or run the other way.
SMILES,ALDH1A1 inh,HPGD block,PNC assembly inh
Cc1cc(C)cc(N(CCC(=O)O)S(=O)(=O)c2ccc(Cl)cc2)c1,i,i,?
N#CC1=C(N)NC(SCC(=O)O)=C(C#N)C12CCCC2,5.6µM,13µM,i
O=C1NCC(c2ccccc2)C1C(=O)N/N=C\c1ccc(-c2ccc(Cl)c(Cl)c2)o1 (centres undefined),i,?,i
Oc1c(C(c2ccccn2)N2CCC(Cc3ccccc3)CC2)cc(Cl)c2cccnc12 (centres undefined),5.6µM,nt,nt
CCOC(=O)Cn1nc(C)n(-c2ccc(C(C)C)cc2)c1=O,i,i,i
O=C(O)CNC(=S)N(Cc1ccccc1)Cc1cccnc1,i,nt,nt
CCOC(=O)c1ccc(NC(=O)CSc2nc3cccnc3n2C)cc1,?,i,i
CCn1c(SCCC#N)nnc1-c1ccncc1,i,i,i
C=C(C)[C@]12C[C@@H](C)[C@@]34OC(Cc5ccccc5)(O[C@@H]1[C@@H]3C=C(COC(=O)Cc1cc(OC)c(O)cc1I)C[C@]1(O)C(=O)C(C)=C[C@@H]41)O2,i,i,nt
CC(/C=N\NC(=O)c1ccc(C)nc1)=C\c1ccccc1,?,i,i
Cc1ccc(N2CN(CCc3ccccc3)CNC2=S)cc1,i,nt,nt
O=[N+]([O-])c1cc(Cl)ccc1N1CCCCC1,i,nt,nt
Cc1ccc(CCNC(=O)CNC(=S)N(Cc2ccccc2)Cc2cccnc2)cc1,i,nt,nt
CCN(CC)S(=O)(=O)c1ccc(OC)c(NC(=O)Cn2cnc3c2c(=O)n(C)c(=O)n3C)c1,i,nt,nt
COC(=O)CCCC1=CC2=C(c3ccccc3)C(=O)C(C)(OC(=O)C3CCCC3)C(=O)C2=CO1 (centres undefined),i,i,nt
O=C(Nc1ccc(N2CCOCC2)cc1)C1CC(=O)N(c2ccc(F)cc2)C1 (centres undefined),i,nt,nt
O=C(c1cccnc1)N1CCN(C(=O)c2ccco2)CC1,i,i,-100
CCN(CC)CCNC(=O)c1ccc(NC(=O)c2ccc(F)cc2)cc1,i,nt,nt
Cn1c(=O)cc(SCC(=O)NCCCN2CCOCC2)c2ccccc21,i,nt,i
COc1ccc(CNC(=O)C(OC(=O)c2ccco2)c2ccc(OC)cc2)cc1 (centres undefined),6.3µM,i,i
Cc1ccc(S(=O)(=O)n2ccc(-c3ccc(OCc4c(F)cccc4Cl)cc3)n2)cc1,i,i,-100
O=C(CCc1ccccc1)NNC(=O)Cc1ccccc1,i,nt,nt
COc1ccc(C(=O)CSc2nnc(CNc3ccc(C)cc3C)n2Cc2ccco2)cc1,7.08µM,?,i
Cc1nc2cnc(N3CCOCC3)nc2n(Cc2cccs2)c1=O,?,i,nt
Oc1ccccc1C(Sc1nc2ccccc2s1)Sc1nc2ccccc2s1,0.71µM,4µM,nt
SMILES,ALDH1A1 inh,HPGD block,PNC assembly inh
Cc1cc(C)cc(N(CC(=O)NCc2ccco2)S(=O)(=O)c2c(C)noc2C)c1,i,i,i
COc1ccc(C(=O)N=S2CCN(C(=O)c3ccc(Cl)cc3)CC2)cc1,i,nt,nt
Cc1ccc(CSCC(=O)N/N=C/c2sccc2C)cc1,i,i,i
CCCCOc1ccc(C(=O)N2CCC(C)CC2)cc1,i,1µM,i
O=C(COc1ccc(Br)cc1)NNC(=S)NC(=O)c1ccccc1[N+](=O)[O-],i,i,i
CC(=O)N(C)c1ccc(NC(=S)NCC(C)C)cc1,i,nt,nt
CC1CCCCN1C(=O)COC(=O)c1n[nH]c2ccccc12 (centres undefined),?,i,i
CCn1cc(C2C(C(=O)Nc3cc(C)ccn3)=C(C)NC3=C2C(=O)CC(C)(C)C3)c(C)n1 (centres undefined),?,?,i
CCC(=O)N1CCc2cc(S(=O)(=O)NCCC(=O)N3CCc4ccccc4C3)ccc21,17.8µM,i,i
O=C(O)CCN1C(=O)/C(=C\c2ccc(-c3nc4ccccc4s3)o2)SC1=S,?,15.8µM,i
O=c1[nH]c(C(F)(F)F)nc2ccccc12,i,i,i
COc1cc([N+](=O)[O-])ccc1NC(=O)Cn1ccsc1=N,8.91µM,nt,nt
COc1ccc(S(=O)(=O)N2CCOCC2)cc1C(=O)Nc1cc(C)on1,i,i,i
CC1CCCCN1S(=O)(=O)c1coc(C(N)=O)c1 (centres undefined),i,i,?
O=C1CN(C(=O)COC(=O)c2cccc(OCc3ccccc3)c2)c2ccccc2N1,?,i,i
Cc1ccc(=O)n(C(C(=O)NCc2ccco2)C(=O)c2ccc(F)cc2)c1 (centres undefined),i,i,i
COc1ccccc1-c1nc(N(C)C)c2ccccc2n1,i,nt,nt
N#CC1=C(SCC(=O)NC23CC4CC(CC(C4)C2)C3)NC(=O)C(C#N)C12CCCCC2 (centres undefined),1.12µM,i,i
CCc1ccc2c(c1)c1nnc(NN)nc1n2CC,2.8µM,?,i
Cc1ccc(S(=O)(=O)N2CCOCC2)cc1NC(=O)COC(=O)c1cc(=O)c2ccccc2o1,i,i,?
Cc1sc(N/N=C/c2cccnc2)nc1-c1ccc(Cl)cc1,i,i,i
COC(=O)C1=C(C)N(Cc2ccc(C)cc2)C(=O)/C1=C\c1cc(OC)c(OC)c(OC)c1,i,i,i
Nc1nc(N2CCN(C/C=C/c3ccccc3)CC2)nc2ccccc12,?,i,?
CCCNC(=S)Nc1ccc(Cl)cc1Cl,i,i,i
C/C(N)=C(/C#N)C(=O)CSc1cc(C)c2ccccc2n1,i,nt,nt
SMILES,ALDH1A1 inh,HPGD block,PNC assembly inh
O[C@@H](CNC[C@H](O)c1ccccc1)c1ccccc1,i,i,-100.0
CCOC(=O)/C=C1\SCC(=O)N1CC(=O)NCc1cccc(Cl)c1,i,i,i
Cc1noc(C)c1Cn1nc(C(=O)O)c2ccccc2c1=O,i,i,i
COc1ccc(C2CC(=O)C3=C(C2)Nc2ccccc2N(C(=O)C2CC2)C3c2cccnc2)cc1OC (centres undefined),14µM,i,?
COCCn1c(SCC(=O)N2CCC(C)CC2)nc2ccccc2c1=O,11µM,i,i
O=C(Nc1ccc2nc(-c3ccccn3)c(-c3ccccn3)nc2c1)N1CCOCC1,i,nt,nt
Cc1cc(CNC(=S)Nc2cccc(Cl)c2Cl)nn1C,i,nt,nt
CCOc1ccccc1N1CCN(Cc2cn[nH]c2-c2ccc(F)cc2)CC1,i,nt,nt
COc1ccc(O)c(/C=N/NC(=S)Nc2cccc(S(=O)(=O)N(C)C)c2)c1,?,?,i
C=CCOC(=O)C1(C(NC(=O)OC)c2ccccc2)C(=O)Cc2ccccc21 (centres undefined),4.47µM,i,nt
N/C(=N\OC(=O)c1cccs1)c1cccc(Br)c1,i,nt,nt
Cn1c(=O)cc(OCCCC(=O)NCc2ccco2)c2ccccc21,20µM,20µM,i
CCOc1ccc(N2C(=O)C(Cl)=C(Nc3ccccc3O)C2=O)cc1,14µM,25µM,i
CCOC(=O)C1(C(F)(F)F)N=C(c2cccnc2)OC(N2CCOCC2)=N1 (centres undefined),i,i,i
CCN(CC)S(=O)(=O)c1ccc(N2CCN(S(=O)(=O)c3ccc4c(c3)OCCO4)CC2)nc1,i,i,-91
Cc1cccc(NC(=S)Nn2cnnc2)c1C,7.9µM,nt,nt
O=C1/C(=C/c2ccc(F)cc2)CCC1C1CCCC1 (centres undefined),?,i,i
CCOC(=O)c1ccc(NC(=O)NC2CC3CCC(C2)N3Cc2nnnn2Cc2ccco2)cc1 (centres undefined),13µM,i,i
